species on record: Homo sapiens; test: Quantitative High-Throughput Screen for Compounds Blocking the Interaction Between CBF-beta and RUNX1 for the Treatment of Acute Myeloid Leukemia: Summary. [Related pubchem assays (depositor defined):AID1477, AID504370, AID504374, AID504375]; type: functional

Potency, active:
COC(=O)c1ccc(N=NNc2ccc(C(=O)OC)cc2)cc1 0.112 µM, O=C1C2C3C=CC(C4CC34)C2C(=O)N1/N=C/c1cccs1 (stereo not given) 0.112 µM, c1coc(-c2ccnc3ncnn23)c1 0.1 µM, NNc1nc2cccnc2n(CCNc2ncc(C(F)(F)F)cc2Cl)c1=O 0.126 µM, O=C(O)c1cccc(NC(=S)N/N=C/c2cccc(O)c2)c1 0.141 µM, COC(=O)c1ccc(C)c(-n2c(C)cc(C=O)c2C)c1 0.112 µM, CN1CCCN(C(=O)/C=C/c2ccc(Cl)cc2Cl)CC1 0.126 µM, N[C@@H](CCCCNC(=O)CCCC[C@@H]1SC[C@H]2NC(=O)N[C@H]12)C(=O)O 0.398 µM, COc1cc([N+](=O)[O-])cc(/C=N/NC(=O)c2ccc(C)nc2)c1O 0.141 µM, CCOc1ccc(CN(C)CC(=O)Nc2cc(C)c(C)cc2[N+](=O)[O-])cc1.CN(C)C=O 0.141 µM
